In PubChem BioAssay (Tox21):
Values joined by “and” are separate entries in the source; they are usually repeats but may differ in a detail not shown here. Equal entries are not always repeated. Inconclusive results are not listed. Entries that show only a call come without a potency. Values without a mark were called inactive. Active and inactive are the calls of the source. Unless noted, the call rests on the fitted dose curve; in most records, active means well fitted curve in the direction sought with a large enough effect in the repeat runs; inconclusive means weak or mixed curves; inactive means no such curve, though single readings can be large; an effect the other way counts as inactive or inconclusive.

Columns and labels:
[1] = qHTS assay to identify small molecule antagonists of the estrogen related receptor (ERR) signaling pathway (AID 1224819; further: series mostly up to about 46 µM; nearly all actives have a fitted effect of over 50% in size)
Outline: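 Luminescence readout (One-Glo, 30 min, RT) of ERR cell line after 18 h compound exposure at 37 C; cells seeded 2,000/well, pre-incubated 6 h, compounds pinned from DMSO stocks.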

[2] = qHTS assay to identify small molecule agonists of the estrogen related receptor (ERR) signaling pathway (AID 1224820)
Outline: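 After 6 h plating (2,000 cells/well) and 18 h compound treatment at 37 C, ERR cells were lysed with One-Glo and luminescence read after 30 min at room temperature.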

[3] = system: estrogen-related receptor alpha (ERRalpha) with PGC-1alpha coactivator, human; assay: qHTS assay to identify small molecule antagonists of the estrogen related receptor signaling pathway with the pleiotropic PPARgamma coactivator (PGC) (AID 1224821; calls by dose curve;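 further: series mostly up to about 46 µM; lower luminescence signal means antagonism of PGC/ERR signalling; nearly all actives have a fitted effect of over 50% in size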)
Outline: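 Luminescence from One-Glo luciferase reagent (30 min, room temperature) measured after 18 h compound treatment at 37 °C. Cells carry the PGC/ERR reporter and were seeded 6 h prior to dosing.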

[4] = qHTS assay to identify small molecule agonists of the estrogen related receptor signaling pathway with the pleiotropic PPARgamma coactivator (PGC) (AID 1224823)
Outline: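 Luminescence from One-Glo reagent (30 min, room temperature) was read after 18 h compound treatment at 37 C of PGC/ERR cells plated 6 h beforehand; compounds delivered in DMSO by pin tool.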

[5] = qHTS assay to identify small molecule antagonists of the retinoid acid receptor (RAR) signaling pathway - cell viability counter screen (AID 1159551); further: nearly all actives have a fitted effect of over 35% in size
Outline: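 C3RL4 RARE-luciferase line; cpds + retinol 1 uM final, 6 h, 37 C/5% CO2; CellTiter-Glo ATP luminescence, 30 min RT.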

[6] = qHTS assay to identify small molecule antagonists of the retinoic acid receptor (RAR) signaling pathway (AID 1159552; further: nearly all actives have a fitted effect of over 50% in size)
Outline: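 Test chemicals and DMSO controls were pin-transferred onto C3RL4 cells a day after seeding; retinol (1 uM final) followed at once. Luminescent reporter output was quantified after 6 hr of co-incubation and 30 min with detection reagent.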

[7] = qHTS assay to identify small molecule agonists of the retinoic acid receptor (RAR) signaling pathway (AID 1159553); further: potency means the concentration at half of the fitted maximal effect
Outline: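 RARE-luc C3RL4 cells; overnight attachment 37 C/5% CO2; compound (DMSO) 6 hr; luciferase reagent, 30 min RT; luminescence read-out.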

[8] = molecular target: Luciferin 4-monooxygenase (Photinus pyralis) (UniProt P08659); assay: qHTS assay to identify small molecule inhibitors of firefly luciferase (AID 1224835); further: nearly all actives have a fitted effect of over 25% in size; further: potency means the concentration at half of the fitted maximal effect
Luciferin 4-monooxygenase (Photinus pyralis), sequence (P08659 whole entry, looked up): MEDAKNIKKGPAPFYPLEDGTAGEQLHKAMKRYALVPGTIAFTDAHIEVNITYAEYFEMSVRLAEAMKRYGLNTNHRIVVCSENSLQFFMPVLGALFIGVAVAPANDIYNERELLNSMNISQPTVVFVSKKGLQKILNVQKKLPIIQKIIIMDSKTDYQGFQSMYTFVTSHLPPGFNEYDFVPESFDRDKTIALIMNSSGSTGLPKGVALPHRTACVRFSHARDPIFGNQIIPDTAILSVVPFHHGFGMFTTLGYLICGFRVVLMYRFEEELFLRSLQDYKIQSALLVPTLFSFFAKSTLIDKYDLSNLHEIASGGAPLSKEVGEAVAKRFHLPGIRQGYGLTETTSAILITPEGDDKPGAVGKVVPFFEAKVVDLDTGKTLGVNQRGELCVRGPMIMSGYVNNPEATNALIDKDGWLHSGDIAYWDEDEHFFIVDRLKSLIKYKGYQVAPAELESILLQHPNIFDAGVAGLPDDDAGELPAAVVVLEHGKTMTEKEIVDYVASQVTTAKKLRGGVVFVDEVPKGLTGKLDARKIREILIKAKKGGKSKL
Outline: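 Inhibition of purified Photinus luciferase is measured by luminescence. Substrate levels (D-luciferin, ATP) sit at their KM values. Each compound is tested in a concentration series.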

[9] = qHTS assay to identify small molecule antagonists of the constitutive androstane receptor (CAR) signaling pathway - cell viability counter screen (AID 1224837); further: series mostly up to about 92 µM; nearly all actives have a fitted effect of over 45% in size
Outline: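 Read-out: CellTiter-Fluor fluorescence after 23 hr at 37 C/5% CO2. Cells: HepG2 double-stable for hCAR and CYP2B6-2.2kb. Compounds tested at 15 concentrations in the presence of CITCO, final concentration 50 nM.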

[10] = molecular target: Nuclear receptor subfamily 1 group I member 3 (Homo sapiens) (UniProt Q14994); assay: qHTS assay to identify small molecule antagonists of the constitutive androstane receptor (CAR) signaling pathway (AID 1224838);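 further: HepG2 cells stably expressing hCAR with CYP2B6 luciferase reporter stimulated by CITCO; nearly all actives have a fitted effect of over 40% in size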; further: potency means the concentration at half of the fitted maximal effect
Nuclear receptor subfamily 1 group I member 3 (Homo sapiens), sequence (Q14994 whole entry, looked up): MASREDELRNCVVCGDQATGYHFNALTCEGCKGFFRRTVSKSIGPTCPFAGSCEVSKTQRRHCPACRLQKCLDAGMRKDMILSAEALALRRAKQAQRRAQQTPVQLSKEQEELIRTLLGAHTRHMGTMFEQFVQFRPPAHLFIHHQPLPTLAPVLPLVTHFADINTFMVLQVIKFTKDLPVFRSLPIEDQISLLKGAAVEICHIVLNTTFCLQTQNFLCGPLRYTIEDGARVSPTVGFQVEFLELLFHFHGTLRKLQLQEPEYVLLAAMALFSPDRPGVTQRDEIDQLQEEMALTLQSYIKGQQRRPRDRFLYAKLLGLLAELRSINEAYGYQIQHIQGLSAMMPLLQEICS
Outline: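 Read-out: ONE-Glo luciferase luminescence after 30 min at room temperature. HepG2-CYP2B6-hCAR double-stable cells, compounds in 15-point titration plus 50 nM CITCO final, 24 h at 37 C/5% CO2.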

[11] = qHTS assay to identify small molecule antagonists of the estrogen related receptor signaling pathway with the pleiotropic PPARgamma coactivator (PGC) from Tox21 10K library (AID 1224841; call rule not given here; further: actives are mostly falling curves and most rising ones were filed inactive; nearly all actives have a fitted effect of over 50% in size; further: potency means the concentration at half of the fitted maximal effect)
Outline: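 Luminescence read-out (One-Glo luciferase reagent, 30 min at room temperature) from PGC/ERR cells exposed to DMSO-dissolved test compounds for 18 h at 37 C; cells, 2,000 per well, had been preincubated 6 h before compound transfer.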

[12] = qHTS assay to identify small molecule agonists of the estrogen related receptor signaling pathway with the pleiotropic PPARgamma coactivator (PGC) from Tox21 10K library (AID 1224842); further: nearly all actives have a fitted effect of over 15% in size
Outline: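 Luminescence from One-Glo (30 min, room temperature) measured after PGC/ERR cells had 18 h at 37 C with pinned compound (23 nL in DMSO). Cells had been seeded at 2,000 per well and pre-incubated 6 h.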

[13] = molecular target: Thyrotropin receptor (Homo sapiens) (UniProt P16473); assay: qHTS assay to identify small molecule agonists of the thyroid stimulating hormone receptor (TSHR) signaling pathway (AID 1224843; calls by dose curve; further: nearly all actives have a fitted effect of over 45% in size)
Thyrotropin receptor (Homo sapiens), sequence (P16473 whole entry, looked up): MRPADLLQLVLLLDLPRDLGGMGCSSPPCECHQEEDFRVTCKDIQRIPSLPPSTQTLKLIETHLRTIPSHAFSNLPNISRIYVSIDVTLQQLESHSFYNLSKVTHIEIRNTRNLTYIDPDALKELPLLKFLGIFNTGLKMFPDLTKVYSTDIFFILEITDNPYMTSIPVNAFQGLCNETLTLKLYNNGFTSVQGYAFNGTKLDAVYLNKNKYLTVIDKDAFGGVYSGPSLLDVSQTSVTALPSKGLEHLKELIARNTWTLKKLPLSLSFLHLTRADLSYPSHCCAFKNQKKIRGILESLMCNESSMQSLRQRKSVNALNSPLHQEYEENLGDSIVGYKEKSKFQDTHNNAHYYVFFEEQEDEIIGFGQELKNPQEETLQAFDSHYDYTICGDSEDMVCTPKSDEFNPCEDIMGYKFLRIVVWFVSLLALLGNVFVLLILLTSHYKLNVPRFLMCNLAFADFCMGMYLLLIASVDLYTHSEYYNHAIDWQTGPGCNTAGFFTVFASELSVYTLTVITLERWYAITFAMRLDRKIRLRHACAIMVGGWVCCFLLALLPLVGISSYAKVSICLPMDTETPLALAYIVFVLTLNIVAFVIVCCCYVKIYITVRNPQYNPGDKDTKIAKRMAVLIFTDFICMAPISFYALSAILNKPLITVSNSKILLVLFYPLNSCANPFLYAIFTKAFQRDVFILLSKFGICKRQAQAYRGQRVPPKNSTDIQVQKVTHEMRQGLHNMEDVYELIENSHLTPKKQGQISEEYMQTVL
Outline: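 Agonist activity read as cAMP rise via d2/cryptate HTRF competition, 1 h room-temperature detection, in HEK293 cells expressing TSHR. Fifteen-point titrations, each run in triplicate, with a 30 min room-temperature incubation beforehand.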

[14] = qHTS assay to identify small molecule agonists of the hypoxia (HIF-1) signaling pathway - cell viability counter screen (AID 1224844; calls by dose curve; further: nearly all actives have a fitted effect of over 50% in size; further: potency means the concentration at half of the fitted maximal effect)
Outline: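 CellTiter-Glo luminescence read-out, 30 min RT, taken in the same wells as the beta-lactamase HRE reporter assay; HRE-bla ME-180 cells, 0.5% dialyzed FBS, 17 hr compound treatment at 37C, 5% CO2.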

[15] = qHTS assay to identify small molecule antagonists of the estrogen related receptor (ERR) signaling pathway from Tox21 library - cell viability counter screen (AID 1224834); further: nearly all actives have a fitted effect of over 30% in size; further: potency means the concentration at half of the fitted maximal effect
Outline: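 Multiplexed viability counter screen in ERR cells: 17.5 h compound exposure at 37 C, CellTiter-Fluor added, 30 min at 37 C/5% CO2, fluorescence read.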

[16] = qHTS assay to identify small molecule agonists of the constitutive androstane receptor (CAR) signaling pathway - cell viability counter screen (AID 1224836); further: series mostly up to about 92 µM; nearly all actives have a fitted effect of over 45% in size
Outline: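 23 h treatment, 37 C, 5% CO2. Cell line: HepG2 stably expressing hCAR with a CYP2B6-2.2kb construct. Co-treatment: PK11195, 0.75 uM final. Read-out: CellTiter-Fluor fluorescence intensity.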

[17] = qHTS assay to identify small molecule antagonists of the estrogen related receptor signaling pathway with the pleiotropic PPARgamma coactivator (PGC) from Tox21 10K library - cell viability counter screen (AID 1224840; active means well fitted cell-killing curve with a large enough effect in the repeat runs, not every such curve was filed as active; further: nearly all actives have a fitted effect of over 40% in size)
Outline: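 Fluorescence read-out of CellTiter-Fluor viability reagent, added after cells had been exposed to compound in DMSO for 17.5 h at 37 C; 30 min development at 37 C/5% CO2. Cells: PGC/ERR line, 2,000/well.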

[18] = molecular target: Nuclear receptor subfamily 1 group I member 3 (Homo sapiens) (UniProt Q14994); assay: qHTS assay to identify small molecule agonists of the constitutive androstane receptor (CAR) signaling pathway (AID 1224839); further: nearly all actives have a fitted effect of over 15% in size; further: potency means the concentration at half of the fitted maximal effect
Outline: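 Compounds tested at 15 concentrations on HepG2 cells stably harbouring hCAR and CYP2B6-2.2kb reporter constructs, co-treated with PK11195 (0.75 uM final), 24 h at 37 C; luminescent reporter signal quantified.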

Compound: O=[N+]([O-])c1c2ccccc2cc2ccccc12
- Potency [1]: inactive
- outcome [2]: inactive
- Potency [3]: inactive
- outcome [4]: inactive

Compound: O=C1NCN(c2ccccc2)C12CCN(CC1COc3ccccc3O1)CC2 (stereo unspecified)
- outcome [2]: inactive
- outcome [4]: inactive

Compound: O=C1c2ccccc2C(=O)C1C(=O)C(c1ccccc1)c1ccc(Cl)cc1 (stereo unspecified)
- Potency [5]: inactive
- Potency [6]: inactive
- Potency [7]: inactive
- Potency [8]: inactive
- Potency [9]: inactive
- Potency [10]: inactive
- Potency [11]: 6.11 µM (active)
- Potency [12]: inactive
- Potency [13]: inactive
- Potency [14]: 9.77 µM (active)

Compound: N#CC(Cl)Cl
- Potency [5]: inactive
- Potency [6]: inactive
- Potency [7]: 47.3 µM (active)
- Potency [15]: inactive
- Potency [8]: inactive
- Potency [16]: inactive
- Potency [17]: inactive
- Potency [12]: inactive
- Potency [13]: inactive

Compound: CC(=O)OC1(c2ccccc2)CCN(CCc2ccccc2)CC1
- Potency [5]: inactive
- Potency [6]: inactive
- Potency [7]: inactive
- Potency [8]: inactive
- Potency [10]: 8.84 µM (active)
- Potency [18]: inactive
- Potency [17]: inactive
- Potency [13]: inactive
- Potency [14]: inactive

Compound: N#C/C=C/C#N
- Potency [5]: inactive
- Potency [6]: inactive
- Potency [7]: inactive
- Potency [16]: inactive
- Potency [9]: inactive
- Potency [10]: inactive
- Potency [18]: 64 µM (active)
- Potency [17]: inactive
- Potency [13]: inactive

Compound: CCCCCCCCCBr
- Potency [5]: inactive
- Potency [6]: inactive
- Potency [7]: inactive
- Potency [15]: inactive
- Potency [16]: inactive
- Potency [9]: inactive
- Potency [10]: inactive
- Potency [18]: inactive
- Potency [17]: inactive
- Potency [13]: inactive
- Potency [14]: inactive

Compound: CN(C)c1ccc(N=Nc2ccccc2)cc1
- Potency [5]: inactive
- Potency [6]: inactive
- Potency [7]: 0.097 µM (active)
- Potency [15]: 43.3 µM (active)
- Potency [8]: 0.252 µM (active)
- Potency [13]: inactive

Compound: Oc1cccc(-c2ccccc2)c1
- Potency [5]: inactive
- Potency [6]: inactive
- Potency [15]: inactive
- Potency [8]: 35.6 µM (active)
- Potency [16]: inactive
- Potency [9]: inactive
- Potency [10]: inactive
- Potency [18]: 54.5 µM (active)
- Potency [17]: inactive
- Potency [11]: inactive
- Potency [12]: inactive
- Potency [13]: inactive
- Potency [14]: inactive

Compound: O=C(O)C1C2CCC(O2)C1C(=O)O (stereo unspecified)
- Potency [5]: inactive
- Potency [6]: inactive
- Potency [7]: inactive
- Potency [8]: inactive
- Potency [10]: 49.2 µM (active) and 44.5 µM (active)
- Potency [18]: inactive
- Potency [17]: inactive
- Potency [11]: inactive
- Potency [13]: inactive
- Potency [14]: inactive

Compound: CCCCCCCCCCCCBr
- Potency [5]: inactive
- Potency [6]: inactive
- Potency [7]: inactive
- Potency [15]: inactive
- Potency [16]: inactive
- Potency [10]: inactive
- Potency [18]: inactive
- Potency [17]: inactive
- Potency [13]: inactive

Compound: CC(Cl)CN(C)C (stereo unspecified)
- Potency [5]: inactive
- Potency [6]: inactive
- Potency [15]: inactive
- Potency [8]: inactive
- Potency [16]: inactive
- Potency [9]: inactive
- Potency [10]: inactive
- Potency [18]: inactive
- Potency [17]: inactive
